DAX1 inh-1 – DAX1 (NR0B1) inhibitors, primary screen, cell-based, HEK293, Gal4-DAX1, luciferase luminescence. HEK293 Gal4-DAX1 luciferase reporter. inhibition, % at 6.75 µM. 340,000 compounds, 0.99% hits. AID 504766, 2011;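 active = inhibition above the mean over all tested compounds plus 3 SD, cut at about 4.2% in these data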;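 also: 0% = DAX1-transfected cells with DMSO and 100% = empty-vector control cells with DMSO; inhibition shows as a rise in luminescence from relieved DAX1 repression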
hcDAF12 agonist – H. contortus DAF-12 nuclear receptor activators, primary screen, cell-based, luminescence, HEK293, lit1-tk-luc reporter | HEK293 hcDAF-12 lit1-tk-luc reporter; 0% DMSO, 100% Δ7-dafachronic acid | AID 652067, 2013 | 370,000 compounds, 1.4% hits | activation, % at 6.8 µM;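 active = activation above the mean of all tested compounds plus 3 SD, cut at about 5.5% in these data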;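 also: 100% = response to 3 µM Δ7-dafachronic acid high control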
SMARCA2 activ – SMARCA2 (BRM) function activators, primary screen, cell-based, luminescence, high throughput | 370,000 compounds, 1% hits | activation, % at 9.1 µM | AID 652017, 2013 | MG213 cells, MMTV-luciferase reporter, dexamethasone, overnight; in the data active = activation above about 7.8%;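 also: 0% = vehicle wells and 100% = reference activator wells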
hgDAF12 agonist – H. glycines DAF-12 receptor agonists, primary screen, cell-based, luminescence, HEK293, GAL4 fusion, UAS-luciferase. AID 687014, 2013. HEK293 GAL4-hgDAF12 UAS-luciferase reporter, agonist luminescence; normalized to butyrate control. 370,000 compounds, 1.8% hits. activation, % at 6.8 µM. Nuclear hormone receptor DAF-12 (Heterodera glycines), GAL4 fusion;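 active = activation above a cutoff set at the mean of all screened compounds plus 3 SD, cut at about 10% in these data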;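 also: 0% = DMSO wells and 100% = sodium butyrate wells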
ssDAF12 agonist – S. stercoralis DAF-12 nuclear receptor activators, primary screen, cell-based, luminescence, HEK293, GRIP1 co-expression, lit1-tk-luc | Nuclear hormone receptor DAF-12 (Strongyloides stercoralis) | HEK293 ssDAF-12/GRIP1 lit1-tk-luc reporter; % of 3 µM dafachronic acid response | activation, % at 6.8 µM | 370,000 compounds, 1% hits | AID 652126, 2013;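 active = activation above the mean over all tested compounds plus 3 SD, cut at about 0.9% in these data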;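 also: 0% = DMSO-only wells and 100% = 3 µM delta7-dafachronic acid wells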
DAX1 inh-2 – DAX1 (NR0B1) inhibitors on StAR promoter, primary screen, cell-based, luminescence, SF-1 (NR5A1), full-length DAX-1. AID 652010, 2013. HEK293T StAR-luciferase reporter, SF-1/DAX-1 repression relief. inhibition, % at 6.8 µM. 370,000 compounds, 1.1% hits;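 active = inhibition above the mean over all tested compounds plus 3 SD, cut at about 3.6% in these data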;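 also: 0% = DAX-1 cells with DMSO and 100% = cells lacking DAX-1 with DMSO; higher inhibition means more luminescence from relief of DAX-1 repression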
DAX1 conf – DAX1 (NR0B1) inhibitors relieving SF-1 repression, confirmation, cell-based, luminescence, HEK293T, full-length DAX-1, SF-1 activated StAR promoter; shares compounds with DAX1 inh-2; HEK293T StAR-promoter luciferase reporter, SF-1/DAX-1 repression; inhibition, % at 6.8 µM; 2,400 compounds, 87% hits; AID 652134, 2013;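 active = inhibition above the average of every tested compound plus 3 SD, cut at about 3.8% in these data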;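 also: 0% = DAX-1 cells with DMSO and 100% = no DAX-1 control cells with DMSO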
Target sequence (P51843 whole entry, looked up): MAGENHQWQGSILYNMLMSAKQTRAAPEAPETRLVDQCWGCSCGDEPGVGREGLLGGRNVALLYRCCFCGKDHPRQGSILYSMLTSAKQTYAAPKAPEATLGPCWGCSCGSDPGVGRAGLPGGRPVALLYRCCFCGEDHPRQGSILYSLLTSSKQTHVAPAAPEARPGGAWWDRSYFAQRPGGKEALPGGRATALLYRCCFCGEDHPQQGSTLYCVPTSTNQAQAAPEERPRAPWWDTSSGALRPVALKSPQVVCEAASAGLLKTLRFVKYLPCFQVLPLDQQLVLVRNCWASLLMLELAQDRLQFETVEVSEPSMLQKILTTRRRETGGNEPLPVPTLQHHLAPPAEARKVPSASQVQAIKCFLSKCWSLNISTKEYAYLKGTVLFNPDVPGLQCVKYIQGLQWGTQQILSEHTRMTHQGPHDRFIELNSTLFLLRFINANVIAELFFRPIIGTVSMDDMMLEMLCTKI
SF1 mutant ctr – StAR reporter signal changes without DAX1, counter-screen for DAX1 inhibitor project, cell-based, luminescence, AF-2 mutant SF-1, transactivation. shares compounds with DAX1 inh-2. HEK293 StAR-luciferase, SF-1 AF2 mutant. inhibition, % at 6.8 µM. 2,400 compounds, 78% hits. AID 652136, 2013;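 active = inhibition above the mean of all tested compounds plus 3 SD, cut at about 3% in these data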;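 also: 0% = DAX-1 transfected cells with DMSO and 100% = cells without DAX-1 with DMSO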
LXR ag – LXR agonists, Gal4 luciferase reporter, confirmation, counter-screen for hcDAF-12 agonist project, cell-based, luminescence, HEK293, H. contortus campaign. shares compounds with hcDAF12 agonist. 3,400 tested, under 10 active. activation, % at 6.8 µM. AID 743027, 2013. HEK293 Gal4-LXR tk-luc reporter, 24 h; normalized: DMSO 0%, positive control 100%;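 active = mean percent activation of the reporter above a cutoff set as the average over tested compounds plus their standard deviation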
hcDAF12 ag – H. contortus DAF-12 receptor agonists, confirmation, cell-based, luminescence, HEK293, lit1-tk-luc, triplicate. 3,400 compounds, 61% hits. HEK293 hcDAF-12 lit1-tk-luc reporter; % of Δ7-dafachronic acid response. AID 743032, 2013. shares compounds with hcDAF12 agonist. activation, % at 6.8 µM;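 active = mean activation across triplicate tests above the threshold derived from the earlier primary screen, cut at about 5.5% in these data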;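 also: 0% = DMSO only wells and 100% = 3 µM Δ7-dafachronic acid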
hgDAF12 ag – H. glycines DAF-12 receptor agonists, confirmation, cell-based, luminescence, HEK293, GAL4-LBD fusion; shares compounds with hgDAF12 agonist; HEK293 GAL4-hgDAF12 luciferase reporter, agonist mode; percent of butyrate response; activation, % at 6.8 µM; 3,300 compounds, 80% hits;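 active = mean activation over triplicate wells above the hit cutoff derived from the earlier primary screen, cut at about 11% in these data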;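 also: 0% = DMSO low control and 100% = 2 mM sodium butyrate high control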
LXRb DAF12 ctr – LXR agonists, Gal4 luciferase reporter, confirmation, counter-screen for hgDAF-12 agonist project, cell-based, luminescence, HEK293, H. glycines campaign | shares compounds with hgDAF12 agonist | 24 h | activation, % at 6.8 µM | 3,300 tested, under 10 active;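 active = mean activation of the triplicate above a set limit carried over from the primary screen, none filed active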
* marks the source's active call; other numbers are inactive results; x = not tested or not shown. Hits are enriched below; roughly 4.8% of the tested compounds scored in any of these assays.

SMILES | DAX1 inh-1 | hcDAF12 agonist | SMARCA2 activ | hgDAF12 agonist | ssDAF12 agonist | DAX1 inh-2 | DAX1 conf | SF1 mutant ctr | LXR ag | hcDAF12 ag | hgDAF12 ag | LXRb DAF12 ctr
Cc1ccc(NC(=S)c2nc3ccccc3[nH]2)c(C)c1 | 0.7 | 6.8* | 4.2 | 23.9* | 1.6* | 5.1* | 16.6* | 8.1* | 1.5 | 12.5* | 18.8* | 0.7
Cc1cnc2nc(-c3ccccc3)ccc2c1 | x | 6.8* | 6.1 | 17.2* | 1.0* | 8.2* | 10.9* | 6.8* | 1.6 | 6.6* | 19.1* | 0.9
COC(=O)[C@]12C[C@H](CC(=O)NCc3ccc(C)o3)C(=O)N(Cc3ccccc3)C1=C[C@H](C(C)C)O[C@@H]2C1CC1 | x | 1.3 | 1.4 | -0.7 | -1.3 | -0.5 | x | x | x | x | x | x
O=C(Nc1ccccc1)c1ccc(-c2ccc(F)cc2)s1 | 1.6 | 5.4 | -0.2 | 13.3* | 1.0* | 7.1* | 11.3* | 7.0* | x | x | 17.6* | 0.7
O=C1CCCN1CCCNc1ncnc2c1cnn2-c1ccc(Cl)cc1 | -0.5 | -1.1 | 4.0 | 1.1 | 0.1 | -0.4 | x | x | x | x | x | x
COc1ccc(CNC(=O)C2CCCN(S(=O)(=O)c3ccc4c(c3)C(C)(C)C(=O)N4C)C2)cc1 (configuration not stated) | 1.6 | -1.7 | -1.0 | -0.8 | -1.6 | -0.5 | x | x | x | x | x | x
O=C(Nc1cccc(NC(=O)c2cccc(F)c2)n1)c1cccc(F)c1 | -2.0 | -2.2 | -0.3 | -1.1 | -0.9 | -0.2 | x | x | x | x | x | x
COC(=O)[C@]12C[C@H](CC(=O)NCC3CCCCC3)C(=O)N(Cc3ccco3)C1=C[C@H](COCc1ccccc1)O[C@@H]2C | x | -1.4 | -3.6 | 0.7 | -1.2 | -1.0 | x | x | x | x | x | x
Cc1cccc(NC(=O)c2ccc3ccccc3n2)c1C | 2.5 | 22.7* | -1.1 | 17.2* | 2.8* | 6.4* | 11.1* | 7.5* | 1.9 | 18.8* | 25.4* | 1.3
O=C(Nc1ccccc1O)c1ccc(NC(=O)C2CC2)cc1 | 9.5* | 9.8* | 1.6 | 62.1* | 0.9 | 42.1* | 46.2* | 22.3* | 1.6 | 7.9* | 69.0* | 1.0

Screens deposited in PubChem by The Scripps Research Institute Molecular Screening Center.
